High-throughput results from PubChem.
BRCA1 expr act – activators of BRCA1 expression; MCF7-BRCA1-FFLuc reporter, luminescence, 48 h; response scale: scaled: vehicle 0%, 10 µM genistein 100%; Potency, µM (top dose mostly 46.1 µM), for inactives: at the top dose activation, hits mostly activators; actives 1.1% (n = 380,000); AID 624202; further: nearly all actives have a fitted effect of over 80% in size
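Quantitative HTS in MCF7 cells stably reporting BRCA1 expression via firefly luciferase. Compound treatment lasts 48 h at 37 °C in phenol-red free MEM. Activation is expressed relative to genistein at 10 microM and DMSO.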
Mito fusion act – blocks mitochondrial division or promotes mitochondrial fusion; AID 485298; S. cerevisiae fusion-defective mutant growth rescue, CellTiterGlo 48 h; Potency, µM (titrated, usually from 46.1 µM), for inactives: at the top dose growth rescue (activation), hits mostly activators; actives 0.23% (n = 320,000); further: % of control where 0% means no effect; nearly all actives have a fitted effect of over 45% in size
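Compounds are tested for their ability to restore growth of mitochondrial fusion-defective yeast strains at non-permissive 37C in YPEG medium over 48 hours. Viability is quantified by luciferase luminescence.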
GLP-1R agonist – activates the human GLP-1 receptor; P43220; HEK293 GLP-1R CRE-luciferase, luminescence, 4-6 h; cells express a hypersensitive GLP-1R form; Potency, µM (highest dose often 45.6 µM), for the others: at the highest dose activation, actives largely listed as activators; actives 0.007% (n = 380,000); further: % of control where 0% means no effect
Target sequence (P43220 whole entry, looked up): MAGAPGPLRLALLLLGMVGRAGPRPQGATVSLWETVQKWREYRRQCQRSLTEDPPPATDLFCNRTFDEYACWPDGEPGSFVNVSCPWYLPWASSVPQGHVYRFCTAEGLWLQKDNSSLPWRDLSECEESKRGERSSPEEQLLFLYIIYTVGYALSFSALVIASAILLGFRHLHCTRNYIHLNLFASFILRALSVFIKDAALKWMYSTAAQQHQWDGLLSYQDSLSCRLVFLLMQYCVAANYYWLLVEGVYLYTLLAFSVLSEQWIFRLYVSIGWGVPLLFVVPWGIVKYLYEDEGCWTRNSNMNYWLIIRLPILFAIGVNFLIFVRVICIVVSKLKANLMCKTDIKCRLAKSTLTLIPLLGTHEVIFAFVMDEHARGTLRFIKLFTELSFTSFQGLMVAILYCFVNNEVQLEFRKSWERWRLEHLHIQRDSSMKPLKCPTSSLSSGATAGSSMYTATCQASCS
GLP-1R inv ag – acts as inverse agonist at human GLP-1 receptor | P43220 | HEK293 GLP-1R CRE-luciferase, luminescence, 24 h; GLP-1R form is constitutively active | Potency, µM (series often up to 38.3 µM), inactives show at the highest dose activity change, negative = inhibition, hits mostly inhibitors | actives 1.6% (n = 410,000) | AID 624417; further: on the % scale 0 is the no-effect control and ±100 the full control effect; nearly all actives have a fitted effect of over 55% in size
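Cells are plated, allowed 12 hours at 37 deg C, then treated with compounds for 24 hr before luciferase detection reagent is added and luminescence is read after 12 min at room temperature. The HEK293 line carries constitutively active GLP-1R with a cAMP-responsive reporter.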
HEK293 tox – cytotoxic in the GLP-1 receptor inverse agonist counter-screen; HEK293 cAMP-luciferase reporter cells, luminescence, 24 h; actives 0.13% (n = 410,000); Potency, µM (doses to about 38.3 µM), for the others: at the highest dose activity change, negative = inhibition, most hits filed as inhibitors;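 further: loss of luciferase light is scored as toxicity; on the % scale 0 is the no-effect control and ±100 the full control effect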
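To flag toxic compounds, the library was rerun on cells for 24 hr at 37 deg C and 5% CO2. Viability-linked luminescence was captured 12 min after adding luciferase detection reagent.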
* = called active by the depositor; i = inactive; ? = inconclusive; nt = not tested or not shown; ! = not confirmed by another sample; [ ] = remark or other dose. The list is not random: actives were taken first. Their share in the collection is about 2.8%. The call rests on the fitted dose curve; in most records, active means well fitted curve in the direction sought with a large enough effect; inconclusive means small, poorly fitted or top-dose-only effect, or another doubt; inactive means no such curve, though single readings can be large; an effect the other way counts as inactive or inconclusive. Potency means the concentration at half of the fitted maximal effect.

SMILES | BRCA1 expr act | Mito fusion act | GLP-1R agonist | GLP-1R inv ag | HEK293 tox
CC(C)NC(=O)Nc1ccc2c(c1)C(=O)N([C@H](C)CO)C[C@H](C)[C@@H](CN(C)Cc1ccc3c(c1)OCO3)OCCCC[C@@H](C)O2 | 3% | nt | 10% | 11% | 1%
C[n+]1cn(/N=C/c2ccccc2)c2ccccc21 | -41% | nt | 4% | 2% | 16%
Cc1ccc(S(=O)(=O)N2CCC(N3CCN(C)CC3)CC2)cc1Cl | -9% | -1% | 7% | 2.5µM* | 29%
COc1cc(NC(=O)CC(C)C)ccc1NC(=O)c1ccco1 | 7.9µM* | nt | -1% | 2% | 0%
CCN1C(=O)CC(N2CCN(c3ccc(C(=O)c4ccccc4)cc3)CC2)C1=O (configuration not stated) | 11µM* | -10% | -4% | -23% | 4%
COc1cccc(NC(=O)C(OC(=O)c2ccc([N+](=O)[O-])o2)c2ccccc2)c1 (configuration not stated) | 22% | 6% | -5% | -2% | 2%
COc1ccc(NC(=O)CNC(=O)C2CCCCC2)cc1 | 35% | 1% | 8% | 9% | -6%
CCC(=O)Nc1ccc(Cl)c(NC(=O)c2c(OC)cccc2OC)c1 | -14% | 0% | 13% | 0% | -1%
C=CCNCCOCCOc1ccc(Cl)cc1C(C)(C)C | -18% | -4% | -2% | ? | -25%
COC(=S)Nc1cccc(C(F)(F)F)c1 | -10% | -10% | 8% | 0% | 1%
CC1CCC(NC(=O)C(=O)Nc2ccc3c(c2)OCO3)CC1 (configuration not stated) | 2.8µM* | 3% | -1% | -15% | -2%
CC(Sc1ccc(Cl)cc1)C(=O)NCC(c1ccco1)N1CCCCC1 (configuration not stated) | -3% | 4% | -5% | 11µM* | -4%
COc1ccc(C(C)=O)cc1COC(=O)c1cc(C)nc2ccccc12 | -17% | 11% | 20% | 71% | 1%
CC1CCN(C(=S)NCCc2ccccc2)CC1 | 7.1µM* | 3% | 0% | 0% | 2%
COc1cccc(C(c2ccccc2)N2C3CCC2CN(S(=O)(=O)c2ccc(F)cc2)CC3)c1 (configuration not stated) | -40% | -2% | -20% | 3.5µM* | 2%
c1ccc2c(c1)c1c(c3ccccc32)CN2CCCC2C1 (configuration not stated) | -101% | nt | -18% | ? | 1%
O=C1Nc2ccccc2/C1=C/C(=O)c1cccs1 | -76% | -1% | -59% | ? | ?
COc1ccc(C)cc1NC(=O)COC(C)=O | -1% | -6% | -8% | 1% | 8%
CC(C)NCCCCOc1cccc(Br)c1 | -8% | -5% | -1% | 7.9µM* | -1%
Nc1ccc(Cn2ccc3c4c(N)nc(N)nc4ccc32)cc1 | -83% | nt | 13% | ? | 7.9µM*
CCCCCN1CSC(=S)N(Cc2ccccc2)C1 | -62% | 7% | 0% | 13µM* | ?
COC(=O)c1c(-c2ccc(S(C)(=O)=O)cc2)sc2ccc(OC)cc12 | 4.5µM* | nt | -2% | 18% | -28%
COc1ccc(CN(C)C(=O)C2CC(=O)N(c3ccc4c(c3)OCCO4)C2)c(OC)c1 (configuration not stated) | -25% | 4% | 12% | 20% | 3%
CCOc1ccc(-c2cn(-c3ccc(OC)cc3)c(SC)n2)cc1 | 11µM* | 11% | 14% | ? | 6%
COc1ccc(S(=O)(=O)N2CCCCCC2)cc1N(C)S(=O)(=O)c1ccc(Cl)cc1 | -54% | 2% | 7% | 10µM* | -13%
SMILES | BRCA1 expr act | Mito fusion act | GLP-1R agonist | GLP-1R inv ag | HEK293 tox
O=C(COC(=O)CC1SC(N2CCCC2)=NC1=O)Nc1ccc(Br)cc1 (configuration not stated) | 32% | -4% | -1% | 21% | 7%
CCOC(=O)c1cc(-c2ccc(F)cc2)n(CCC(=O)NC2CCN(Cc3ccccc3)CC2)c1C | -24% | 8% | 14% | 7.9µM* | ?
C=CCOC(=O)C(C#N)c1nc2ccccc2nc1N1CCCC1 (configuration not stated) | -25% | 9% | 2% | ? | -10%
C#CCN1C(C)=C(C(=O)OC)C(c2cccc([N+](=O)[O-])c2)C(C(=O)OCC)=C1C (configuration not stated) | -36% | 4.6µM*! | -2% | ? | -6%
Cc1onc(-c2ccc(Cl)cc2)c1-c1ccnc(SCC(=O)Nc2cc(Cl)cc(Cl)c2)n1 | -49% | 13% | 2% | 3.5µM* | -18%
CCOC(=O)Cc1ccc(-c2ccccc2)cc1 | nt | nt | 8% | nt | nt
COc1ccc(-c2nnc3sc(-c4ccc(Br)o4)nn23)cc1OC | nt | 3% | nt | nt | nt
O=P(O)(CCCP(=O)(O)CCc1ccccc1)CCc1ccccc1 | 3% | 5% | -2% | 8% | 17%
N=C1/C(=C/c2ccc(OCc3ccccc3F)cc2)C(=O)N=C2SC(CC(=O)N3CCOCC3)=NN12 | ? | 0% | -3% | 6% | -1%
Cc1ccc(-c2noc(-c3ccno3)n2)cc1 | 8.9µM* | -6% | 2% | 9% | 0%
CC1(C)CC2CC(C)(CN2S(=O)(=O)c2ccc(C(=O)Nc3ccc(S(=O)(=O)N4CCOCC4)cc3)cc2)C1 (configuration not stated) | -55% | -27% | 1% | 11µM* | 11%
O=S(=O)(c1cccc(F)c1)N1CCc2sccc2C1c1ccc(OC(F)(F)F)cc1 (configuration not stated) | -55% | -2% | -1% | 7.9µM* | -2%
Cc1cccc(OCCn2c(=O)sc3ccccc32)c1 | 3.5µM* | 8% | 21% | ? | 28%
O=C(OCc1ccccc1)c1ccc2c(c1)-c1ccccc1C2=O | 8.9µM* | 26% | 6% | ? | 0%
CCOc1ccc2nc(NC(=O)CCC(=O)c3cccs3)sc2c1 | 1.8µM* | 2% | -10% | ? | -13%
O=C(CN1CCCC1=O)NC1CCCc2c1cnn2-c1cc(F)cc(F)c1 (configuration not stated) | 43% | 1% | -6% | 3% | -3%
Cc1ccccc1NC(=S)NCc1ccc2[nH]c3c(c2c1)CCCC3 | -28% | -21% | 5% | ? | -20%
CC(C)(C)OC(=O)N(CCc1ccccc1)Cc1cccc(OCc2cccc(NC(=O)c3ccccc3)c2)c1 | -8% | nt | -3% | 10µM* | 1%
O=C(N/N=C/c1cc2c(cc1Br)OCO2)c1ccccn1 | 7.9µM* | -2% | 1% | -1% | 2%
COc1ccc(/C=C2\SC(=S)N(N3C(=O)CCC3=O)C2=O)cc1O | 7% | 1% | -1% | 9% | -6%
Cc1ccc(S(=O)(=O)N2CCN(C(=O)c3ccc(N4CCCC4)c([N+](=O)[O-])c3)CC2)cc1 | -1% | -2% | -7% | 10% | 1%
Cc1cc(Br)cn2c(Cc3cccc(Cl)c3)c(-c3cccc(Cl)c3)nc12 | -17% | nt | 3% | 10µM* | 4%
O=C(NNC(=S)Nc1ccccc1Cl)c1ccccc1Cl | 10µM* | 2% | 2% | 12% | 13%
O=C1c2cccc3c(O)ccc(c23)C(=O)N1Cc1ccccc1 | -63% | 18µM* | -18% | ? | i
